Most compounds without a hit are left out; they make up all but 7.4% or so of the library.
Rab9 promoter act: activates the Rab9 promoter | Potency, µM (titrated, usually from 9.22 µM), for the others: at the top dose activation, negative = inhibition, actives largely listed as activators | AID 485297 | Huh7 Rab9 promoter-luciferase reporter, luminescence, 24 h | 320,000 compounds, 2.8% hits; also: % of control where 0% means no effect; nearly all actives have a fitted effect of over 60% in size
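Huh7 cells stably carrying a Rab9 promoter-luciferase reporter, 1500 cells per well in OP-MEM I with 10% FBS, treated with compound 24 hours at 37C. Luciferase activity read by luminescence after 10 minutes with Amplite reagent.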
NPC1 prom act: NPC1 promoter activation | Huh7 NPC1 promoter luciferase reporter, 24 h | Potency, µM (doses to about 9.22 µM), without a hit: at the top dose activation, actives largely listed as activators | 320,000 compounds, 2.4% hits | AID 485313; also: % of control where 0% means no effect; nearly all actives have a fitted effect of over 60% in size
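Cells: Huh7 expressing luciferase under the NPC1 promoter, 1500/well. Seeded 2 h, compound added, incubated 24 h at 37 °C. Luciferase reagent, 10 min ambient, then luminescence.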
FLuc modulator: firefly luciferase modulation, counter-screen for miR-21 project | Potency, µM (top dose mostly 57.5 µM), inactives show top-dose activity change, negative = inhibition, most hits filed as inhibitors | P08659 | 360,000 compounds, 6.9% hits | AID 588342 | purified FLuc, Km substrates, luminescence inhibition;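 also: plate controls were vehicle for no effect and reference inhibitor for full effect; nearly all actives have a fitted effect of over 55% in size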
Target sequence (P08659 whole entry, looked up): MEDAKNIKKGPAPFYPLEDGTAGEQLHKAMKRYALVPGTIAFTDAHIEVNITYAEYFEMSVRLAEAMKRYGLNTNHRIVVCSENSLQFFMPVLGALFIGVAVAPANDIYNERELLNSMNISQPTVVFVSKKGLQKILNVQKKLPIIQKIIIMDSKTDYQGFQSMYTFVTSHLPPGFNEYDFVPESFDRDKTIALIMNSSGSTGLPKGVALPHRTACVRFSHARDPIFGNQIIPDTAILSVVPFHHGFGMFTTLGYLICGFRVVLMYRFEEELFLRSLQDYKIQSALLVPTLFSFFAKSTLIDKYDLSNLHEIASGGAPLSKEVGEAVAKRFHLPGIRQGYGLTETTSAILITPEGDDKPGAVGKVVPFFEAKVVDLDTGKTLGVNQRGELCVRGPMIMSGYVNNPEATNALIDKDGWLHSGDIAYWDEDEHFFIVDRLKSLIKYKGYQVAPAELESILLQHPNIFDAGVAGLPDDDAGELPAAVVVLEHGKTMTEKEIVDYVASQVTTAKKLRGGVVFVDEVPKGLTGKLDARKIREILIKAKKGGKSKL
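Biochemical qHTS of compounds, final roughly 60 µM downward over six points, against 10 nM purified firefly luciferase using Km concentrations of substrates (10 uM D-luciferin, 10 uM ATP) in Tris acetate pH 7.5 buffer; luminescence output.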
SMN2 splice enh: SMN2 splice variant enhancement; 210,000 compounds, 2.8% hits; Potency, µM (highest dose often 46.1 µM), for the others: at the top dose activity change, positive = activation, most hits filed as activators; HEK293 SMN2-luciferase splicing reporter, luminescence, 30-36 h; also: % of control where 0% means no effect; nearly all actives have a fitted effect of over 55% in size
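qHTS luciferase splicing reporter: luminescence rises when SMN2 exon 7 is included in transfected HEK293 cells. Compound exposure lasted 30-36 h at 37C, with 4.5 mM final sodium butyrate as control, followed by a ONE-Glo read.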
ELG1 genotox: genotoxicity induction in ELG1-luciferase HEK293T cells. Potency, µM (highest dose often 46 µM), without a hit: at the highest dose activity change, positive = activation, hits mostly activators. HEK293T ELG1-luciferase reporter, luminescence, 16 h. 330,000 compounds, 1.3% hits; also: % of control where 0% means no effect; nearly all actives have a fitted effect of over 60% in size
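HEK293T cells expressing luciferase-tagged ELG1 were treated with compound or DMSO for 16 hr at 37°C. Luciferase activity was then read after 30 min with ONE-Glo at room temperature; rising signal flags genetic stress.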
An asterisk follows results filed as active; ? = inconclusive; · = no result shown. Calls follow the shape of the dose curve; as a rule, active = well fitted curve in the direction sought with a large enough effect; inconclusive = small, poorly fitted or top-dose-only effect, or another doubt; inactive = no such curve, though single readings can be large; an effect the other way counts as inactive or inconclusive. Potency is read from the fitted curve at half-maximal effect.

SMILES | Rab9 promoter act | NPC1 prom act | FLuc modulator | SMN2 splice enh | ELG1 genotox
NC(=O)c1ccccc1-c1noc(-c2ccccc2F)n1 | ? | ? | 17µM* | · | ·
COc1ccc(N/N=C(\C#N)C(=O)NCCc2ccc(OC)c(OC)c2)cc1 | 2% | -1% | -12% | · | 8%
CC(=O)N1CCC(C(=O)OCc2ccccc2F)(c2ccccc2)CC1 | ? | 24% | 0% | · | 3%
O=C(CN(Cc1ccccc1F)C(=O)c1csnn1)NCc1ccc2c(c1)OCO2 | 1% | -2% | -1% | · | 0%
CCOc1ccccc1NC(=O)CSc1nccn1-c1ccccc1 | -9% | 0% | -2% | 8% | -7%
Nc1ccc(Nc2nc(-c3cccs3)cs2)cc1 | -4% | -3% | -1% | · | -3%
CC(=O)c1csc(-c2ccccc2)n1 | 12% | -1% | ? | 0% | 10%
Cc1cc(O)ccc1Nc1nc(-c2cccnc2)cs1 | 0% | ? | 6µM* | · | 7%
CCC(=O)Nc1ccc(C(=O)Nc2ccc3c(c2)OCO3)cc1 | 14% | 18% | ? | 2% | 11%
CCCCCOC(=O)NCC(O)c1ccccc1 (centres undefined) | 4.5µM* | 2.5µM* | 13µM* | ? | ?
O=C(COC(=O)CCCSc1nc2ccccc2[nH]1)Nc1cccc(F)c1 | -3% | -2% | 13µM* | · | 1%
CC(=O)Cc1nsc(NC(=O)c2ccc(-c3ccc(F)cc3)o2)n1 | 16% | -2% | 6µM* | 2% | 1%
CCOC(=O)CSc1nnc(-c2ccc(OC)cc2)o1 | · | · | 17µM* | 0% | ·
Cc1cc(C(=O)CSc2n[nH]c(N)n2)c(C)n1-c1ccccc1 | ? | 2.5µM* | 6µM* | 11µM* | 4.5µM*
CCCC(=O)Nc1ccc(NC(=O)c2ccccc2)nc1 | 0.28µM* | 0.32µM* | 4.8µM* | · | ?
CCOC(=O)c1sc(N2N=C(C)C(N=Nc3cccc(C)c3)C2=O)nc1C (centres undefined) | 15% | 21% | 6.7µM* | · | -3%
Cc1cccc(/C=N/n2c(C)cc(C)c(C#N)c2=O)c1 | 1% | -3% | -6% | 6% | 1%
COc1cccc(C(=O)Nc2sc3c(c2C#N)CCN(C(C)=O)C3)c1 | 0% | -27% | 15µM* | -27% | ?
CC(=O)Nc1nc(COc2ccccc2)cs1 | ? | 3.2µM* | ? | 18µM* | 10µM*
O=C(N/N=C/c1nn(-c2ccccc2)cc1-c1ccccc1)c1ccncc1 | -2% | 2% | 9.5µM* | ? | -1%
CCc1nc(SCC(=O)c2cccs2)c2oc3ccccc3c2n1 | 18% | 0% | 11µM* | -25% | -4%
Cc1ccc(/C=N/NC(=O)c2ccco2)s1 | 3.2µM* | 3.2µM* | 15µM* | ? | ?
CCN1C(=O)c2ccc(C(=O)O)cc2C1=O | -2% | -1% | -1% | 2% | 1%
O=C(CCC(=O)c1cccs1)OCC(=O)c1ccccc1F | 9% | 5% | 19µM* | · | 3%
Cc1ccc(S(=O)(=O)N(C)C)cc1NC(=O)COc1ccc(-c2nnco2)cc1 | -2% | -6% | 17µM* | · | -2%
SMILES | Rab9 promoter act | NPC1 prom act | FLuc modulator | SMN2 splice enh | ELG1 genotox
COc1cc(NC(=O)c2cc(OC)c(OC)c(OC)c2)c(OC)cc1NC(=O)CN1CCCCC1 | -1% | -2% | 13µM* | 8% | 1%
CC(C)C(=O)Nc1ccccc1C(=O)OCC(=O)c1ccc2c(c1)OCCO2 | 2.8µM* | ? | 1.3µM* | -18% | 0%
Cc1ccc(Nc2nnc(-c3ccccc3N)o2)cc1C | 3.5µM* | 3.5µM* | 2.7µM* | · | ?
Cn1cnc([N+](=O)[O-])c1N=C(N)N | -1% | -3% | 0% | · | 0%
COc1cc(-c2noc(-c3ccc(N4CCOCC4)c([N+](=O)[O-])c3)n2)cc(OC)c1OC | · | · | 19µM* | · | ·
Cc1ccc2nc(/C(C#N)=C\c3ccc(N4CCOCC4)o3)[nH]c2c1 | 1.8µM* | 2.2µM* | 0.43µM* | 4µM* | ?
COc1ccc(-c2nc3sc(CCNC(=O)Cc4ccc(Cl)cc4)c(C)n3n2)cc1 | · | · | -18% | · | ·
Oc1c(C(Nc2nc3ccccc3s2)c2ccco2)ccc2cccnc12 (centres undefined) | 4% | -1% | 15µM* | -99% | 18µM*
CCn1c(C)nc2cc(C(=O)OC)ccc21 | 12% | 5% | 0% | · | 8%
O=C(N/N=C/c1ccccc1)c1n[nH]c2c1CCCC2 | 0.35µM* | 0.56µM* | 3µM* | 5µM* | ?
CC(C)(C)NC(=O)/C=C/c1cccs1 | 2% | 10% | -3% | -1% | -4%
Cc1ccc(-c2nc(NC(=O)CSc3nnc(C)s3)ns2)cc1 | -7% | 8% | 19µM* | 6% | 3%
CC(=O)N1CCN(C2=Nc3cccc4cccc2c34)CC1 | 14% | 10% | -11% | -3% | -3%
COC(=O)c1ccc(-c2noc(CN(Cc3ccncc3)CC3CCCO3)n2)cc1 (centres undefined) | -29% | -28% | 4% | · | -7%
Cc1ccc(Nc2cc(-n3nc(C)cc3C)ncn2)c(C)c1 | -3% | 0% | 1% | -21% | -6%
CC(C)(C)C(=O)Nc1nnc(CCc2ccccc2)s1 | 5.6µM* | 4µM* | 12µM* | · | ?
Cc1sc(NC(=S)NC(=O)C(C)(C)C)c(C(N)=O)c1C | ? | ? | 4.8µM* | ? | ?
Cc1ccc(CSc2nnc(-c3ccco3)o2)cc1 | 4µM* | ? | 12µM* | 20% | ?
Cc1ccc(NC(=O)N2C3CCCC2CC(NC(=O)C(C)(C)C)C3)cc1 (centres undefined) | 2% | 1% | 6% | · | -6%
Cc1ccc(CCNC(=O)c2ccc(NC(=O)N3CCSc4ccccc43)cc2)cc1 | · | · | 1% | -1% | ·
CNc1ccc(/C=C(\C#N)c2ccccn2)cc1[N+](=O)[O-] | 1.3µM* | 2.8µM* | -19% | 10µM* | 10µM*
COc1ccc(Nc2cccccc2=O)cc1 | 22% | 29% | ? | 2% | 3%
COc1ccc(NC(=S)Nc2ccccn2)cc1 | 2.5µM* | 3.2µM* | 13µM* | · | ?
CC1Cc2c([nH]c3ccccc23)C2c3ccccc3CN12 (centres undefined) | 3% | 3% | 3% | · | -3%
COc1ccc(Oc2c(C(F)(F)F)oc3c(CN4CCCC(C)C4)c(O)ccc3c2=O)cc1 (centres undefined) | · | · | 2% | -3% | ·
CCOc1ccc(CNC(=O)c2ccc3c(c2)nc2n3CCOC2)cc1 | · | · | -13% | · | ·
N#C/C(=N\Nc1ccc(Cl)cc1)C(=N)N1CCCCC1 | · | 0.4µM* | 1.7µM* | ? | 5%
Cc1ccnc(NC(=O)c2cccs2)c1 | 2.2µM* | 3.5µM* | 15µM* | ? | ?
O=C1COc2ccc(C(=O)/C=C/c3ccccc3)cc2N1 | 3% | 11% | ? | 9% | 0%
CC(=O)Nc1ccc(NC(=O)c2ccccc2CCc2ccccc2)cc1 | -4% | 1% | -2% | 32µM* | -6%
